Source: PubChem BioAssay (Tox21)
Records with an inconclusive call do not appear. Activity calls are given as the source filed them. Unless noted, the call rests on the fitted dose curve; in most records, active means well fitted curve in the direction sought with a large enough effect in the repeat runs; inconclusive means weak or mixed curves; inactive means no such curve, though single readings can be large; an effect the other way counts as inactive or inconclusive.

Key:
[1] = qHTS assay to identify small molecule antagonists of the glucocorticoid receptor (GR) signaling pathway - cell viability counter screen (AID 720693); further: nearly all actives have a fitted effect of over 55% in size; further: potency means the concentration at half of the fitted maximal effect
[2] = qHTS assay for identifying genotoxic compounds that show differential cytotoxicity against isogenic chicken DT40 cell lines with known DNA damage response pathways - wild type cell line (AID 743012); further: nearly all actives have a fitted effect of over 60% in size; further: potency means the concentration at half of the fitted maximal effect
Summary of the method: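 Parental DNA repair-proficient DT40 cells, 300 per well, were pre-incubated ~0.5 h at 37 C/5% CO2, pin-dosed with compounds in DMSO, then incubated 40 h. Viability was read as CellTiter-Glo luminescence after 30 min at room temperature.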

[3] = qHTS assay for identifying genotoxic compounds that show differential cytotoxicity against isogenic chicken DT40 cell lines with known DNA damage response pathways - Rev3 mutant cell line (AID 743014); further: nearly all actives have a fitted effect of over 55% in size; further: potency means the concentration at half of the fitted maximal effect
[4] = qHTS assay to identify small molecule antagonists of the androgen receptor (AR) signaling pathway - cell viability counter screen (AID 743033; further: nearly all actives have a fitted effect of over 45% in size)
[5] = target: Androgen receptor (Homo sapiens) (UniProt P10275); test: qHTS assay to identify small molecule antagonists of the androgen receptor (AR) signaling pathway (AID 743035; active means well fitted inhibition curve with a large enough effect in the signal ratio in the repeat runs, not every such curve was filed as active; the % refers to the signal ratio)
Summary of the method: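 HEK293 cells stably carrying a UAS-driven beta-lactamase reporter (AR-UAS-bla GripTite) were plated for 4 h at 37C, then given compound and the agonist R1881 and incubated 16 h. Reporter activity was read by LiveBLAzer B/G FRET fluorescence after 2 h at room temperature.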

[6] = target: Androgen receptor (Homo sapiens) (UniProt P10275); test: qHTS assay to identify small molecule agonists of the androgen receptor (AR) signaling pathway (AID 743036; active means well fitted activation curve with a large enough effect in the signal ratio in the repeat runs, with a control signal flat, not every such curve was filed as active; the % refers to the signal ratio)
Summary of the method: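 AR-UAS-bla HEK293 cells, plated 4 h before dosing, were treated with compound for 16 h at 37C. beta-Lactamase reporter read after 2 h with LiveBLAzer B/G FRET substrate at room temperature.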

[7] = target: Androgen receptor (Homo sapiens) (UniProt P10275); test: qHTS assay to identify small molecule agonists of the androgen receptor (AR) signaling pathway using the MDA cell line (AID 743040; further: nearly all actives have a fitted effect of over 20% in size)
Summary of the method: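 MDA-kb2 breast carcinoma cells carrying MMTV-luciferase (responsive to AR and GR), plated 5 h then treated 16 h with compounds at 37C, 0% CO2. Read-out was ONE-Glo luminescence after 30 min at room temperature.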

[8] = qHTS assay to identify small molecule antagonists of the androgen receptor (AR) signaling pathway using the MDA cell line - cell viability counter screen (AID 743041; further: nearly all actives have a fitted effect of over 45% in size)
Summary of the method: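 MDA-kb2 AR-luc cells (MMTV-luciferase, AR/GR responsive) treated with compounds plus R1881 agonist for 16 h at 37C. CellTiter-Fluor added at 15.5 h; fluorescence read after 30 min in the same wells.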

[9] = target: Androgen receptor (Homo sapiens) (UniProt P10275); test: qHTS assay to identify small molecule antagonists of the androgen receptor (AR) signaling pathway using the MDA cell line (AID 743042; further: nearly all actives have a fitted effect of over 55% in size)
Summary of the method: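 MDA-kb2 breast carcinoma cells carrying MMTV-luciferase (AR/GR responsive) were co-treated with compounds and the agonist R1881 for 16 h at 37C. Inhibition read as ONE-Glo luminescence; CellTiter-Fluor fluorescence measured in parallel for cytotoxicity.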

[10] = qHTS assay for identifying genotoxic compounds that show differential cytotoxicity against isogenic chicken DT40 cell lines with known DNA damage response pathways - Rad54/Ku70 mutant cell line (AID 743015); further: nearly all actives have a fitted effect of over 60% in size; further: potency means the concentration at half of the fitted maximal effect
On the % scale 0 is the no-effect control and ±100 the full control effect.

Sequence of Androgen receptor (Homo sapiens) (P10275 whole entry, looked up): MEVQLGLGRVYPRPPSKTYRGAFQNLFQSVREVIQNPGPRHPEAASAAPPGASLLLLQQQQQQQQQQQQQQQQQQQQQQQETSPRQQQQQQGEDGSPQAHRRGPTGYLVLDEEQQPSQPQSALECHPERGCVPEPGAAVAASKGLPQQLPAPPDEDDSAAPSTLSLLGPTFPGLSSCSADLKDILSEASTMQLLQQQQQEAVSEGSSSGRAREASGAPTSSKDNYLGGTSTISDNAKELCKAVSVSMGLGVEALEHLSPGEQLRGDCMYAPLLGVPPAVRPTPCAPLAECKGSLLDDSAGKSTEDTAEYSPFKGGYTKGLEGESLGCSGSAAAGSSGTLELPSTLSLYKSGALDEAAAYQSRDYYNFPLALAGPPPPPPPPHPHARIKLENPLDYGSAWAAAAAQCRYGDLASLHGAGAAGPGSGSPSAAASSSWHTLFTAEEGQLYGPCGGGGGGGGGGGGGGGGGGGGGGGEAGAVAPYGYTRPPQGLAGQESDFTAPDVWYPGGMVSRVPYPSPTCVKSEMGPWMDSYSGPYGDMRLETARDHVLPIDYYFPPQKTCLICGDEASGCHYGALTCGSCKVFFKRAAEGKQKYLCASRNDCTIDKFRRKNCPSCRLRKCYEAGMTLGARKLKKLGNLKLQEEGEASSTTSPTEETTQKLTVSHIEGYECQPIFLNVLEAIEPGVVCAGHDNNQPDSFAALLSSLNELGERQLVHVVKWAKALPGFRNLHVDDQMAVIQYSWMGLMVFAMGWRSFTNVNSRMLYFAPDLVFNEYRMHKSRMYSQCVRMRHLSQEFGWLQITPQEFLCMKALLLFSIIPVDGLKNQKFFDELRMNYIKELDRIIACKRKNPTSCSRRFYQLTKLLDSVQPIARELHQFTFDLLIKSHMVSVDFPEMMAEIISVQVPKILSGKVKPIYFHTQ

C=CCOCC(O)CCl (stereo unspecified)
inactive: Potency [1] | Potency [2] | Potency [3] | outcome [4] | Potency [5] | outcome [6] | outcome [7] | outcome [8] | outcome [9]

Cc1nc2ccccc2c(=O)o1
inactive: Potency [1] | Potency [2] | Potency [3] | outcome [4] | outcome [8]

NS(=O)(=O)c1cc2c(cc1Cl)NC(CC1CCCC1)NS2(=O)=O (stereo unspecified)
inactive: Potency [1] | Potency [2] | Potency [3] | outcome [4] | outcome [8]

NC(=O)NC(=O)Cc1ccccc1
inactive: Potency [1] | Potency [2] | Potency [3] | Potency [10] | outcome [8]

CCCCCCCCC(=O)OCC
inactive: Potency [1] | Potency [2] | Potency [3] | outcome [4]

COc1cc(C=O)ccc1OC(=O)C(C)C
inactive: Potency [1] | Potency [2] | Potency [3] | outcome [4] | outcome [8]

Nc1cc(Cl)cc(S(=O)(=O)O)c1O
inactive: Potency [1] | Potency [2] | Potency [3] | outcome [4] | outcome [8]

COC(=O)CCC(=O)O
inactive: Potency [1] | Potency [2] | Potency [3] | outcome [4] | outcome [8]

Cc1ccccc1OCC1CO1 (stereo unspecified)
inactive: Potency [1] | Potency [2] | Potency [3] | outcome [4] | outcome [8]

C=C(C)C(=O)OC1CC(C)CC(C)(C)C1 (stereo unspecified)
inactive: Potency [1] | Potency [2] | Potency [3] | outcome [4] | outcome [8]

CC(C)=CC(C)(C)C
inactive: Potency [1] | Potency [2] | Potency [3] | outcome [4] | outcome [8]

CC(C)COC(=O)/C=C/c1ccccc1
inactive: Potency [1] | Potency [2] | Potency [3] | outcome [4] | outcome [8]

Cn1c(=O)c2c(ncn2CC2OCCO2)n(C)c1=O
inactive: Potency [1] | Potency [2] | Potency [3] | outcome [4] | Potency [5] | outcome [6] | outcome [7] | outcome [8] | outcome [9]

COC(OC)C(C)c1ccccc1 (stereo unspecified)
inactive: Potency [1] | Potency [2] | Potency [3] | outcome [4] | Potency [5] | outcome [6] | outcome [7] | outcome [8] | outcome [9]

CCOC(=O)C(C)(C)C
inactive: Potency [1] | Potency [2] | Potency [3] | Potency [10] | outcome [4] | outcome [8]

Nc1ccnc(=O)[nH]1
inactive: Potency [1] | Potency [2] | Potency [3] | outcome [4] | Potency [5] | outcome [6] | outcome [7] | outcome [8] | outcome [9]

O=C(O)/C=C/c1ccccc1
inactive: Potency [1] | Potency [2] | Potency [3] | outcome [4] | outcome [8]

CC(=O)OC(C(=O)c1ccccc1)c1ccccc1 (stereo unspecified)
inactive: Potency [1] | Potency [2] | Potency [3] | outcome [4] | Potency [5] | outcome [6] | outcome [7] | outcome [8] | outcome [9]

COc1cc2c(Nc3ccc(Br)cc3F)ncnc2cc1OCC1CCN(C)CC1
active: Potency [1] 23.9 µM | Potency [2] 5.31 µM | Potency [3] 5.96 µM
inactive: outcome [4] | outcome [8]

C=CCOc1cc(Cl)ccc1C(=O)NCCN(CC)CC
active: Potency [2] 15 µM | Potency [3] 29.8 µM
inactive: Potency [1] | outcome [4] | outcome [8]

CNC(=O)C(c1ccccc1)c1ccccc1
active: Potency [2] 61.1 µM
inactive: Potency [1] | outcome [4] | outcome [8]

CCC(=O)OCCC(C)CCC=C(C)C (stereo unspecified)
inactive: Potency [1] | Potency [2] | outcome [4] | outcome [8]

Nc1cc(S(=O)(=O)O)ccc1S(=O)(=O)O
inactive: Potency [1] | Potency [2] | Potency [3] | outcome [8]

Nc1ccc(S(=O)(=O)NC(=O)c2ccccc2)cc1
inactive: Potency [1] | Potency [2] | Potency [10] | outcome [4] | outcome [8]

CC(C)CCCCCCOC(=O)C1CCCCC1C(=O)OCCCCCCC(C)C (stereo unspecified)
inactive: Potency [1] | Potency [2] | outcome [4] | outcome [8]

CCN(CCO)c1cccc(C)c1
inactive: Potency [1] | Potency [2] | outcome [4] | outcome [8]

CC(C)COC(=O)CCCCC(=O)OCC(C)C
inactive: Potency [1] | Potency [2] | outcome [4] | outcome [8]

CN(C1CCCCC1)S(=O)(=O)c1ccccc1N
inactive: Potency [1] | outcome [8]
active: Potency [2] 30.6 µM | Potency [10] 54.5 µM

C=CCCCCCCCCCCC
inactive: viability change, negative = cytotoxic [1] 4.18% [at 7.04 µM] | activity, negative = cytotoxicity [3] 4.5% [at 8.53 µM] | activity change, negative = cytotoxicity [10] -12.6% [at 8.55 µM] | activity change, negative = cytotoxicity [4] -0.32% [at 7.04 µM] | activity change, negative = inhibition [5] -3.92% [at 7.04 µM] | activation [6] -0.154% [at 6.9 µM] | activity change [7] 4.86% [at 8.47 µM] | viability change, negative = cytotoxic [8] -1.53% [at 8.47 µM] | activity change, negative = inhibition [9] 17.6% [at 8.47 µM]

NS(=O)(=O)c1cc2c(cc1Cl)NC(C(Cl)Cl)NS2(=O)=O (stereo unspecified)
inactive: Potency [1] | Potency [2] | Potency [10] | outcome [8]

CCCCCCCCOC(C)=O
inactive: Potency [1] | Potency [2] | Potency [10] | outcome [4] | outcome [8]
